Source: PubChem (several laboratories)
ssDAF12 agonist: activates DAF-12 receptor from parasite S. stercoralis | HEK293 ssDAF-12/GRIP1 lit1-tk-luc reporter, luminescence; % of 3 µM dafachronic acid response | activation, % at 6.8 µM | 370,000 tested, 1% active;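 active means activation above the mean over all tested compounds plus 3 SD, cut at about 0.9% in these data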
APP 5'UTR act: activates APP 5'UTR luciferase reporter | SH-SY5Y APP 5'UTR luciferase reporter, luminescence; zero percent = DMSO vehicle wells | activation, % at 2 µM | 190,000 tested, 1% active;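 active means activation above a set limit, based on mean plus 3 SD of controls, cut at about 140% in these data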
NF-kB neuron act: NF-kB expression increase, human neuronal cells; fold change at 12.5 µM; 190,000 tested, 1.6% active; NF-kB reporter expression; stronger effect = higher value; in the data active means fold change above about 3.3
hcDAF12 agonist: activates DAF-12 receptor from parasite H. contortus; HEK293 hcDAF-12 lit1-tk-luc reporter, luminescence; 0% DMSO, 100% Δ7-dafachronic acid; activation, % at 6.8 µM; 370,000 tested, 1.4% active;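 active means activation above the mean of all tested compounds plus 3 SD, cut at about 5.5% in these data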
hgDAF-12 ag: activates the H. glycines DAF-12 receptor ligand-binding domain; HEK293 GAL4-hgDAF12 UAS-luciferase reporter, agonist luminescence; normalized to butyrate control; activation, % at 6.8 µM; 370,000 tested, 1.8% active; AID 687014;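 active means activation above a cutoff set at the mean of all screened compounds plus 3 SD, cut at about 10% in these data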
LXR ag: LXR-beta agonism as hcDAF-12 counter-screen. shares compounds with hcDAF12 agonist. HEK293 Gal4-LXR tk-luc reporter, luminescence, 24 h; normalized: DMSO 0%, positive control 100%. activation, % at 6.8 µM. 3,400 tested, under 10 active. AID 743027;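 active means mean percent activation of the reporter above a cutoff set as the average over tested compounds plus their standard deviation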
Target sequence (P55055 whole entry, looked up, the tested form may be a part): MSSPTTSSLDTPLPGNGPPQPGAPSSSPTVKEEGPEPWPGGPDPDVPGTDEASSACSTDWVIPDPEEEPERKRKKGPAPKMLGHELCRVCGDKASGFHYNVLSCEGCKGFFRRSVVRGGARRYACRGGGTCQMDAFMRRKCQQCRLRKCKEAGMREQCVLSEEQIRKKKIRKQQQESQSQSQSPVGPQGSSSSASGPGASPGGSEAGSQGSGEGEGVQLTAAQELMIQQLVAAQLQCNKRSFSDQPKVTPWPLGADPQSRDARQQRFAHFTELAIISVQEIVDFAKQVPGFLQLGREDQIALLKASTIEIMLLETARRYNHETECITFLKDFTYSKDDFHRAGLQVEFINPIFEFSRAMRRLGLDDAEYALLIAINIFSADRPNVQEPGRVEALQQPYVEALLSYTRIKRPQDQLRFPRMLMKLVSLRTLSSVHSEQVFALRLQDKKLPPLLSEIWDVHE
hcDAF12 ag: hcDAF-12 agonism, confirmation assay; shares compounds with hcDAF12 agonist; activation, % at 6.8 µM; HEK293 hcDAF-12 lit1-tk-luc reporter, luminescence; % of Δ7-dafachronic acid response; 3,400 tested, 61% active;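 active means mean activation across triplicate tests above the threshold derived from the earlier primary screen, cut at about 5.5% in these data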
Of the large screens only hits and unclear results are named; the others gave an inactive call (follow-up assays come after a bar, where shown). The list is not random: actives were taken first. Their share in the collection is about 3.4%.

CC(=Nc1ccccc1N)c1c(O)n(C)c(=O)n(C)c1=O	hcDAF12 agonist 6.6 (no result: APP 5'UTR act, NF-kB neuron act) | LXR ag inactive | hcDAF12 ag inactive
Brc1csc(N2CCNCC2)n1	none (no result: APP 5'UTR act, NF-kB neuron act)
CCOC(=O)c1c(-n2c(C)cc(C=C3C(=O)NC(=S)NC3=O)c2C)sc2c1CCCC2	NF-kB neuron act 5.57 (no result: ssDAF12 agonist, hcDAF12 agonist, hgDAF-12 ag)
Cc1cc(/C=C2\C(=O)NC(=O)N(c3ccc(Br)cc3)C2=O)c(C)n1-c1cc(C(=O)O)cc(C(=O)O)c1	none (no result: APP 5'UTR act, NF-kB neuron act)
CC[C@H](C(N)=O)N1CCCC1=O	none (no result: APP 5'UTR act, NF-kB neuron act)
COc1cc(/C=C2/C(=O)NC(=O)N(c3ccccc3)C2=O)ccc1O	hcDAF12 agonist 7.0 | LXR ag inactive | hcDAF12 ag inactive
CC1CC(OP(O)(=S)c2ccc(N(C)C)cc2NC(=O)c2cccs2)CC(C)(C)C1 (centres undefined)	hcDAF12 agonist 8.8, hgDAF-12 ag 10.8 | LXR ag inactive | hcDAF12 ag inactive
COc1ccccc1CCNCc1cc2c(cc1[N+](=O)[O-])OCO2	ssDAF12 agonist 0.9, hcDAF12 agonist 8.4 | LXR ag inactive | hcDAF12 ag inactive
COC(=O)c1c(C)[nH]c(C(=O)C(Cc2ccccc2)N(C)C)c1C (centres undefined)	hcDAF12 agonist 6.4
CC12CC[C@H]3[C@@H](CCC4(O)C[C@H](O)CCC34/C=N/NC(=O)c3ccccc3O)C1(O)CCC2C1=CC(=O)OC1 (some centres undefined)	hcDAF12 agonist 16.6 (no result: APP 5'UTR act, NF-kB neuron act) | LXR ag inactive | hcDAF12 ag 6.8
Cc1cc2c(cc1C)NP(=S)(c1ccccc1)N2	ssDAF12 agonist 1.2, hcDAF12 agonist 8.0, hgDAF-12 ag 19.2 (no result: APP 5'UTR act, NF-kB neuron act) | LXR ag inactive | hcDAF12 ag 12.8
Cc1cc(C)cc(OCCOc2cccc(C=C3C(=O)NC(=O)NC3=O)c2)c1	none (no result: APP 5'UTR act, NF-kB neuron act)
Cn1c(O)c(/C=C2\C=Nc3ccccc32)c(=O)n(C)c1=O	hcDAF12 agonist 7.7 (no result: APP 5'UTR act, NF-kB neuron act) | LXR ag inactive | hcDAF12 ag inactive
CCOC(=O)c1c(-n2c(C)cc(/C=C3/C(=O)NC(=O)N(CC)C3=O)c2C)sc2c1CCCC2	none (no result: NF-kB neuron act)
CC(C)C(NC(=O)OCc1ccccc1)P(=O)(Oc1ccccc1)Oc1ccccc1 (centres undefined)	none (no result: APP 5'UTR act, NF-kB neuron act)
COc1ccc2c3c([nH]c2c1)[C@H](C=C(C)C)N1C(=O)[C@@H]2CCCN2C(=O)[C@@H]1C3	none (no result: APP 5'UTR act, NF-kB neuron act)
N#CCC[C@H]1CC[C@]2(CCCN(Cc3ccccn3)C2)O1	none (no result: APP 5'UTR act, NF-kB neuron act)
Nc1cc(C(=O)Nc2ccccc2F)ccc1N1CC2CC(C1)c1cccc(=O)n1C2 (centres undefined)	hcDAF12 agonist 7.0 (no result: APP 5'UTR act, NF-kB neuron act) | LXR ag inactive | hcDAF12 ag inactive
O=C1NC(=O)[C@]2(Cc3ccccc3N3CCN(c4ccccc4)CC32)C(=O)N1c1ccccc1 (some centres undefined)	ssDAF12 agonist 1.8, hcDAF12 agonist 7.6 | LXR ag inactive | hcDAF12 ag inactive
COc1ccc(-n2nc(C(=O)NCC(=O)N3CCC4(CC3)OCCO4)c3ccccc3c2=O)cc1	hcDAF12 agonist 5.8 (no result: APP 5'UTR act, NF-kB neuron act)
O=C1NC(=O)N(c2ccccc2)C(=O)/C1=C/c1ccoc1	none
O=c1[nH]cc(N(CCCl)CCCl)c(=O)[nH]1	none (no result: APP 5'UTR act, NF-kB neuron act)
COC(=O)C1=Nc2ccccc2/C1=C\c1c(O)n(C)c(=O)n(C)c1=O	none (no result: APP 5'UTR act, NF-kB neuron act)
S=P(c1ccccc1)(c1ccccc1)c1cnc2ccccn12	none (no result: APP 5'UTR act, NF-kB neuron act)
Cc1cc(/C=C2\C(=O)NC(=O)N(c3ccc(Br)cc3)C2=O)c(C)n1C	hcDAF12 agonist 7.1 | LXR ag inactive | hcDAF12 ag inactive
Cc1ccc(OCCOc2cccc(C=C3C(=O)NC(=O)NC3=O)c2)cc1	ssDAF12 agonist 1.1, hcDAF12 agonist 6.6, hgDAF-12 ag 12.4 (no result: APP 5'UTR act, NF-kB neuron act) | LXR ag inactive | hcDAF12 ag 7.3
